Inconclusive results are not listed. Where a call stands in place of a potency, no number is given. Calls of active or inactive are those of the source. Calls come from the whole dose curve; as a rule, active = well fitted curve in the direction sought with a large enough effect; inconclusive = small, poorly fitted or top-dose-only effect, or another doubt; inactive = no such curve, though single readings can be large; an effect the other way counts as inactive or inconclusive.
What was measured:
[1] = system: Zika virus NS2B-NS3 protease (unlinked); assay: Optimization of GU AMC qHTS for Zika virus inhibitors: Unlinked NS2B-NS3 protease assay (AID 1347151); settings: recombinant ZIKV NS2B-NS3 protease, fluorogenic AMC substrate; series mostly up to 52.5 µM; note: nearly all actives have a fitted effect of over 80% in size; note: potency is the fitted concentration of half-maximal effect
In short: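 Noncovalent complex of NS2B hydrophilic domain and NS3 protease domain, 25 nM final, in 10 mM Tris-HCl pH 8.0, 0.01% Tween 20. AMC fluorescence change over 15 min at room temperature was fitted to a 4-parameter Hill equation.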

[2] = molecular target: N-terminal Xaa-Pro-Lys N-methyltransferase 1 (Homo sapiens) (UniProt Q9BV86); assay: qHTS Assay for Inhibitors of N-terminal methyltransferase 1 (NTMT1): LOPAC validation of the NTMT1 SAHH-coupled ThioGlo3 Assay (AID 1347143); settings: recombinant NTMT1, SAHH-coupled ThioGlo3 fluorescence; series mostly up to 114 µM;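 note: SAH from peptide methylation measured as thiol fluorescence via SAHH coupling and ThioGlo3; nearly all actives have a fitted effect of over 70% in size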; note: potency is the fitted concentration of half-maximal effect
N-terminal Xaa-Pro-Lys N-methyltransferase 1 (Homo sapiens), sequence (Q9BV86 whole entry, looked up): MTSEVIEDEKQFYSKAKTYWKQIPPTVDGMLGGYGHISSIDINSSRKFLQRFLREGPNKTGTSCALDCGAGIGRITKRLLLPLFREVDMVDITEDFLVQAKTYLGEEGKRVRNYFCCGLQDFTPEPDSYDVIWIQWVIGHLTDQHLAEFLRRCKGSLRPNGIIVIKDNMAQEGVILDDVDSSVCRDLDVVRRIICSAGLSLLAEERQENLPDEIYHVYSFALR
In short: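 NTMT1 125nM + cpds (various conc.), 1 min RT; add SAM 100uM/SAHH 10uM/ThioGlo3 15uM (addition mix). SAHH-coupled thiol detection, Ex340/Em450, t0 and 30 min RT; signal normalized to background. LOPAC 1280-cpd pilot.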

[3] = system: Zika virus NS2B-NS3 protease; assay: Primary screen GU AMC qHTS for Zika virus inhibitors (AID 1347154); settings: Zika NS2B-NS3 unlinked protease, AMC fluorogenic substrate; series mostly up to 54.1 µM; note: nearly all actives have a fitted effect of over 70% in size
In short: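 Fluorogenic AMC-substrate cleavage by noncovalent NS2B-NS3 protease complex (25 nM, pH 8.0 Tris buffer with Tween 20) followed for 15 minutes at room temperature (~20% conversion). Percent inhibition from ex340/em450 signal change, fitted by 4-parameter Hill equation.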

[4] = Confirmatory screen GU Rhodamine qHTS for Zika virus inhibitors qHTS (AID 1347157); settings: purified enzyme assay, Rhodamine110 substrate fluorescence, 15 min; series mostly up to 114 µM; note: nearly all actives have a fitted effect of over 70% in size; note: potency is the fitted concentration of half-maximal effect
In short: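 Percent inhibition came from the 15-min rise in Rhodamine110 fluorescence (1.5 microM substrate, ~15% conversion), normalized to no-inhibitor and no-enzyme wells and Hill-fitted. Unlinked protease, 25 nM, pH 8.0 Tris buffer; compounds up to 114 microM, 15-min preincubation.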

[5] = ZIKV-mCherry secondary qHTS for Zika virus inhibitors (AID 1347158); settings: Vero cells, ZIKV-mCherry infection imaging, 48-72 h; note: potency is the fitted concentration of half-maximal effect
In short: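 Read-out is percent infection: mCherry-positive Vero cells (nuclear-proximal intensity >450 RFU, 3 SD above negative controls) counted by high-content imaging of Hoechst-stained, PFA-fixed wells after 48-72 h with ZIKV-mCherry at MOI 1 and compound.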

[6] = Confirmatory screen NINDS Rhodamine qHTS for Zika virus inhibitors (AID 1347161); settings: purified enzyme assay, Rhodamine110 substrate fluorescence, 15 min; series mostly up to 38.1 µM; note: potency is the fitted concentration of half-maximal effect; nearly all actives have a fitted effect of over 60% in size
In short: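 qHTS dose-response: 25 nM linked protease, pH 8.0 Tris/Tween buffer, cpd titration, 15 min RT preinc, 1.5 microM Rhod110 peptide, 15 min reaction (~15% conversion), Ex480/Em540; 4-parameter Hill fit.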

[7] = system: Zika virus NS2B-NS3 protease (linked); assay: 384 well plate NINDS AMC confirmatory qHTS for Zika virus inhibitors (AID 1347163); settings: Recombinant NS2B-NS3 protease, Ac-VKTGKR-AMC fluorescence; note: potency is the fitted concentration of half-maximal effect; nearly all actives have a fitted effect of over 50% in size
In short: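 Enzyme (5, 30 or 60 nM final) first met test compounds for ~15 min. The AMC-tagged peptide Ac-VKTGKR-AMC followed at 30 microM. Fluorescence was then recorded at 25 min and scaled against no-enzyme and no-inhibitor wells.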

Furin (Homo sapiens) = Furin (Homo sapiens) (UniProt P09958); assay: Furin counterscreen qHTS for Zika virus inhibitors (AID 1347149); settings: furin enzymatic counterscreen, fluorogenic substrate; series mostly up to 57.5 µM;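 note: purified recombinant full-length human furin enzyme at 5 nM; fluorescence gain from furin cutting a BOC-RVRR-AMC peptide substrate over 15 min; top concentration of the series differs between compounds; nearly all actives have a fitted effect of over 70% in size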
Furin (Homo sapiens), sequence (P09958 whole entry, looked up): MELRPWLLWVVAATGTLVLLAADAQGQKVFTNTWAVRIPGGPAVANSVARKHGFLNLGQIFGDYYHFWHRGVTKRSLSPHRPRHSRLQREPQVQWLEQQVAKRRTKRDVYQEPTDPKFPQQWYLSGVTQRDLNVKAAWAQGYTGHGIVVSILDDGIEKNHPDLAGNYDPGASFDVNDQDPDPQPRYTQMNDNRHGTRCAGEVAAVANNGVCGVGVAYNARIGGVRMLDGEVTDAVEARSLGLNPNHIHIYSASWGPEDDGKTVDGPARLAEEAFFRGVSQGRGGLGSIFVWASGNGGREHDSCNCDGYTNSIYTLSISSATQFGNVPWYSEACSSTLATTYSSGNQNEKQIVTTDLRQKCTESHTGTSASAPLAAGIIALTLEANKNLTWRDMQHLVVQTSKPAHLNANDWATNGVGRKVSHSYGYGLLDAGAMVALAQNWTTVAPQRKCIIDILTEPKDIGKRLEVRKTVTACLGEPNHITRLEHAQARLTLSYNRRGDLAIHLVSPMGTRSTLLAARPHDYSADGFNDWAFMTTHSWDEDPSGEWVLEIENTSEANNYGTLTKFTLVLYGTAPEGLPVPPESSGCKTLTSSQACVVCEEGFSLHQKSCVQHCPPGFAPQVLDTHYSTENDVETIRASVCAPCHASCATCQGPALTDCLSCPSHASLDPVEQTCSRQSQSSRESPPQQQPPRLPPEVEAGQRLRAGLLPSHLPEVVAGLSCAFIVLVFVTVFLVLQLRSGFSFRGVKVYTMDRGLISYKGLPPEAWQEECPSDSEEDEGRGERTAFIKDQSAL
In short: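 Counterscreen measures cleavage of 2 microM BOC-RVRR-AMC, below its ~15 microM Km, by 5 nM full-length human furin at pH 7.0 after a 15-min compound preincubation. Inhibition derives from the 15-min fluorescence increase at 37C.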

Q: With N=C(N)c1ccc(CS(=O)(=O)F)cc1 as the compound, how does the Potency [1] read?
A: Its Potency is “inactive”.

Q: What does the source list for CP(=O)(O)C1=CCNCC1?
A: Potency [2]: inactive; Potency [1]: inactive; Potency [3]: inactive

Q: What does the source list for CC(=O)c1c(O)c(C)c(O)c(Cc2c(O)c3c(c(C(=O)/C=C/c4ccccc4)c2O)OC(C)(C)C=C3)c1O?
A: Potency [2]: 50.1 µM (active); Potency [1]: 11.9 µM (active); Potency [3]: inactive; Potency [4]: 5.62 µM (active); Potency [5]: 3.55 µM (active); Potency [6]: 17.8 µM (active); Potency [7]: 63.1 µM (active)

Q: With Oc1cc(Cl)c(Cl)cc1Cl as the compound, how does the Potency (Furin (Homo sapiens)) read?
A: Its Potency is “inactive”.

Q: What about the Potency [4] of the same compound?
A: The Potency was “inactive”.

Q: With CCCN(CCC)C1CCc2cccc(O)c2C1 (stereo unspecified) as the compound, how does the Potency [2] read?
A: Its Potency is “inactive”.

Q: And the Potency [1]?
A: Its Potency is “inactive”.

Q: And the Potency [3]?
A: The Potency was “inactive”.

Q: For CC(C)(O)[C@@H]1C2OC(=O)[C@@H]1[C@]1(O)C[C@H]3O[C@]34C(=O)O[C@H]2[C@]14C (tested in a mixture with another compound), which Potency [1] is on record?
A: Its Potency is “inactive”.

Q: For O=C1CC[C@@]2(O)C3Cc4ccc(O)c5c4C2(CCN3CC2CC2)[C@H]1O5 (stereo partly specified), which Potency [1] is on record?
A: The Potency was “inactive”.

Q: Which Potency [1] does the source give for COc1ccc2[nH]c3c(c2c1)CCNC3 here?
A: The Potency was 26.7 µM (active).

Q: What does the source list for CCCN(CCC)C1Cc2cc(OC)c(OC)cc2C1?
A: Potency [2]: inactive; Potency [1]: inactive; Potency [3]: inactive

Q: What does the source list for NCCc1c[nH]c2ccc(C(N)=O)cc12?
A: Potency [2]: inactive; Potency [3]: inactive

Q: For Cc1c2ccncc2c(C)c2c1[nH]c1ccccc12, which Potency [1] is on record?
A: The Potency was 21.2 µM (active).

Q: For Clc1ccc(N2CC3CCC(C2)N3)nn1, which Potency [1] is on record?
A: The Potency was “inactive”.

Q: Which Potency [1] does the source give for C=CCN1CCC23c4c5ccc(O)c4O[C@H]2C(=O)CC[C@@]3(O)C1C5 (stereo partly specified) here?
A: The Potency was “inactive”.

Q: For Oc1ccc2c3c1O[C@H]1c4oc5ccccc5c4C[C@@]4(O)C(C2)N(CC2CC2)CCC314 (stereo partly specified), which Potency [1] is on record?
A: The Potency was “inactive”.

Q: Which Potency [2] does the source give for C[N+](C)(C)CCOC(=O)CBr here?
A: The Potency was “inactive”.

Q: And the Potency [1]?
A: The Potency was “inactive”.

Q: What about the Potency [3] of the same compound?
A: The Potency was “inactive”.
